# Results published in the supplement of paper PMC11001985.
# A number with no mark means an inactive call.
# Compound: C#CCNC(=O)CCSSCCC(=O)NCCc1ccc(C=O)c(C=O)c1
# Experiment: lysine labeling ratio R10:1 (500 µM / 50 µM probe), SILAC-ABPP in living cells; higher = lower intrinsic lysine reactivity toward the probe, active = 2 or less
# Conditions: HeLa; probe concentrations 500 vs 50 µM
# In short: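 R, given per lysine, is the filtered median high-probe/low-probe MS1 peptide ratio, with the median then taken across forward and reverse replicates. Cells were living SILAC light and heavy HeLa cells in PBS at room temperature, labelled with 50 µM or 500 µM of an alkyne-tagged, disulfide-linked lysine probe. The ceiling applied is 20.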
# Chain of UniProt P52565 (P52565 whole entry): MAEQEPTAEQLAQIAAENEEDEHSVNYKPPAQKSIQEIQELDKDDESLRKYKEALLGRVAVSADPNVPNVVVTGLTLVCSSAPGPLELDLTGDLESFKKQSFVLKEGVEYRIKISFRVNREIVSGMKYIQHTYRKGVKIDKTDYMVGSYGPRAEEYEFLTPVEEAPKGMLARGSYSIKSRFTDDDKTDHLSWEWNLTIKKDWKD
# Chain of UniProt P05787 (P05787 whole entry): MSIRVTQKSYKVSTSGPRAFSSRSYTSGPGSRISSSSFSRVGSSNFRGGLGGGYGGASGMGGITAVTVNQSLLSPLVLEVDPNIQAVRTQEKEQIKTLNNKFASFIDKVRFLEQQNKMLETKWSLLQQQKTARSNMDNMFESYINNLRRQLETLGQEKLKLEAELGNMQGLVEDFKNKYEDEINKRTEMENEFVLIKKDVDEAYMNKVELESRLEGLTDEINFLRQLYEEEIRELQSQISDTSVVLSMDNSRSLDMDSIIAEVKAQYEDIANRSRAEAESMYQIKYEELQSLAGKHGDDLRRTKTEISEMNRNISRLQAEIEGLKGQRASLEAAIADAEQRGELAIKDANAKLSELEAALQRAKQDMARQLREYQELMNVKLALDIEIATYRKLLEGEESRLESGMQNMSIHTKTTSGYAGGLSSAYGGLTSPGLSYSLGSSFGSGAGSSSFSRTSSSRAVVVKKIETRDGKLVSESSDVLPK
# Chain of UniProt P02786 (P02786 whole entry, looked up): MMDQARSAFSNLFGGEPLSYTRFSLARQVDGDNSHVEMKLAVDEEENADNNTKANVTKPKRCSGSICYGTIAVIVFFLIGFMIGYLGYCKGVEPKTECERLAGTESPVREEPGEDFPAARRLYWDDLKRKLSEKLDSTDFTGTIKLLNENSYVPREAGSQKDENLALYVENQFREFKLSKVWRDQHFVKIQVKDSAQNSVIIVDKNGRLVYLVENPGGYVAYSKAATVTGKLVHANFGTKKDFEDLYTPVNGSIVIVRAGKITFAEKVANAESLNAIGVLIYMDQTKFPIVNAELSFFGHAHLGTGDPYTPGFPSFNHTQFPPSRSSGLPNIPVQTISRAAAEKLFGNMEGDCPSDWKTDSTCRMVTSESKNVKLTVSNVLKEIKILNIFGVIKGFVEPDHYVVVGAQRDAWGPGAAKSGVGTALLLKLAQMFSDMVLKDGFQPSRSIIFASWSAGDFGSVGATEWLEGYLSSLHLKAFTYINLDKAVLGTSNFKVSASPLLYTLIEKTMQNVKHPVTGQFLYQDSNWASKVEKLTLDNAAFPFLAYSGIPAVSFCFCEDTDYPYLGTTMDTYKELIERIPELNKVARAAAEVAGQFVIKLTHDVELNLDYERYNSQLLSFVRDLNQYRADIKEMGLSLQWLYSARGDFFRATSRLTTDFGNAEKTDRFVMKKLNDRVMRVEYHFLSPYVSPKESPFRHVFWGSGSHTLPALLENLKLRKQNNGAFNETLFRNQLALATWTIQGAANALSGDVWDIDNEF
# Chain of UniProt Q13332 (Q13332 whole entry): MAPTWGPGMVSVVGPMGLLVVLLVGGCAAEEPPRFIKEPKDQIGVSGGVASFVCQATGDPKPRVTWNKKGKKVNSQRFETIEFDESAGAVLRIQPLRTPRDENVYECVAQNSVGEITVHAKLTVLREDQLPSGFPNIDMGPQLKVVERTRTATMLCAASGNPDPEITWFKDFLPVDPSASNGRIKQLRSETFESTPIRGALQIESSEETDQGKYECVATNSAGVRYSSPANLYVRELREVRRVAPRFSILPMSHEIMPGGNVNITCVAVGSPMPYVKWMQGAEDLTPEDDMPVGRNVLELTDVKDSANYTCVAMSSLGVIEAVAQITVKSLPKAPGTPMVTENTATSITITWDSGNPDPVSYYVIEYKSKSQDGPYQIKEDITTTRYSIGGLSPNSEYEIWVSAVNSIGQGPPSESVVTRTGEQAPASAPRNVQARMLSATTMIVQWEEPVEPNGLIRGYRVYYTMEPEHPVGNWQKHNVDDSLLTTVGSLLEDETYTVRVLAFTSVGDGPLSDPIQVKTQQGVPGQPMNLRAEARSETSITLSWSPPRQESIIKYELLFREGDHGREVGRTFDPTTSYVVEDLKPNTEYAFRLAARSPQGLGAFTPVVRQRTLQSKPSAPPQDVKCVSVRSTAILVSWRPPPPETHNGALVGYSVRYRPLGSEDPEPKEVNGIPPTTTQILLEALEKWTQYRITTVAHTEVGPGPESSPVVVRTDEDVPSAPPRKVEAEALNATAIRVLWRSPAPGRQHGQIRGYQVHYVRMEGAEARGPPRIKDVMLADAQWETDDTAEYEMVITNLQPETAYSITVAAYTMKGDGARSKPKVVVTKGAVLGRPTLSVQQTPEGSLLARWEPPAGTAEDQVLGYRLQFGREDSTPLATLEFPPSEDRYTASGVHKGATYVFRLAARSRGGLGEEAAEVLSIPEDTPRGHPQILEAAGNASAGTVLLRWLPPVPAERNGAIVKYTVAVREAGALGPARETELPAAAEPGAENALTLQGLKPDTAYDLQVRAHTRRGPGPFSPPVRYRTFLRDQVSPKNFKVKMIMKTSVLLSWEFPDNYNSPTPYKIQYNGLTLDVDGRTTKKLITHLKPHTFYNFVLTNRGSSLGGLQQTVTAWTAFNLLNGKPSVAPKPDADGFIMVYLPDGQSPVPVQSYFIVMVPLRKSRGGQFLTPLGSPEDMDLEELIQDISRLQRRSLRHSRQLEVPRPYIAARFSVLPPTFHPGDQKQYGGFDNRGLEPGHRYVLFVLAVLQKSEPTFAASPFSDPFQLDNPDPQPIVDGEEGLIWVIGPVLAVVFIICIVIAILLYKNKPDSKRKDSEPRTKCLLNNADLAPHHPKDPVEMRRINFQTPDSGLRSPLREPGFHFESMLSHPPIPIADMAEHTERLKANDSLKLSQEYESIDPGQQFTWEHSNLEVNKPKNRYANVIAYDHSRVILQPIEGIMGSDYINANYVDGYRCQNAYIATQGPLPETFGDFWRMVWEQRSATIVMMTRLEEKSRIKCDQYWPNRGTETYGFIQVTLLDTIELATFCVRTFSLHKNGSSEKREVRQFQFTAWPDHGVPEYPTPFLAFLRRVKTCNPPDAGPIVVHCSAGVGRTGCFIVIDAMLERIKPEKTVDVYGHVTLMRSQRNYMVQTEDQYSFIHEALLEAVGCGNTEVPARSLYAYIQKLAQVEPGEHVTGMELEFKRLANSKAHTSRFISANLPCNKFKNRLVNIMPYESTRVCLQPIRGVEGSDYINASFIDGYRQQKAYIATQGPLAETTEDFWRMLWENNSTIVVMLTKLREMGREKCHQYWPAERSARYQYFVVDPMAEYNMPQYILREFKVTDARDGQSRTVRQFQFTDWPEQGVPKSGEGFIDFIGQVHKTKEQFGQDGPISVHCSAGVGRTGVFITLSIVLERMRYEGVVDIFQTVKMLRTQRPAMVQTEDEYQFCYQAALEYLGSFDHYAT
# Chain of UniProt Q14165 (Q14165 whole entry): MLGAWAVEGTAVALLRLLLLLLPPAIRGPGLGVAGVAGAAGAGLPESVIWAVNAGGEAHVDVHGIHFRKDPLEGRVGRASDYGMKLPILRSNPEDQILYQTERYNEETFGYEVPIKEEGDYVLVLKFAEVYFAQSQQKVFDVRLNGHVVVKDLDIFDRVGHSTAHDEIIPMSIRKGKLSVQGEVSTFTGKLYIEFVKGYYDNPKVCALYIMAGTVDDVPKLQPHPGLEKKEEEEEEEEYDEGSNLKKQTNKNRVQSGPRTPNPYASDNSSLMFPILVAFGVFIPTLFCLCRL
# Chain of UniProt P17342 (P17342 whole entry): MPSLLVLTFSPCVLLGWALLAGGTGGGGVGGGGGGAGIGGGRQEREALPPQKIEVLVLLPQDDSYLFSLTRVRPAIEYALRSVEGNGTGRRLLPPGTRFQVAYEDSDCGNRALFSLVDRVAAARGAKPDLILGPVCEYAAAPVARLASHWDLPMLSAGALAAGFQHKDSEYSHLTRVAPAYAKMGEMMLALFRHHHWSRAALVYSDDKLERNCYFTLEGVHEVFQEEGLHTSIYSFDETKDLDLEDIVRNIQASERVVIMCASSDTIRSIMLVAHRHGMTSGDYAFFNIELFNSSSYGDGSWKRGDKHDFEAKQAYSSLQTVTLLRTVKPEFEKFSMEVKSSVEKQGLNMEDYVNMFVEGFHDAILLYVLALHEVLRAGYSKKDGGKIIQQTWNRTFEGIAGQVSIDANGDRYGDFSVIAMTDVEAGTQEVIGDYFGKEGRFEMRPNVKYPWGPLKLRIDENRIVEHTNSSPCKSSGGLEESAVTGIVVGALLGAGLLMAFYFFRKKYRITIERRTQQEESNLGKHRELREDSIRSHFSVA
# Chain of UniProt P50454 (P50454 whole entry): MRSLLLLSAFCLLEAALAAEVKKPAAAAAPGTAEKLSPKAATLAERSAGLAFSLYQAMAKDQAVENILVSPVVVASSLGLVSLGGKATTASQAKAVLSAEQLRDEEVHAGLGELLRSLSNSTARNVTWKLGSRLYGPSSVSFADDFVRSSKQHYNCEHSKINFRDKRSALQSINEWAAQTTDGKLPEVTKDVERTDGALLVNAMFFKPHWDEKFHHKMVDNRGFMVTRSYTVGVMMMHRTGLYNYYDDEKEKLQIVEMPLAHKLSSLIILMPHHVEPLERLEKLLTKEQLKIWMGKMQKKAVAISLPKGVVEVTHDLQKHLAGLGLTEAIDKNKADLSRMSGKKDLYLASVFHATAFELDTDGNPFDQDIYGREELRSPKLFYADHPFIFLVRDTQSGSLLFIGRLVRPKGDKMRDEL
# Chain of UniProt P21291 (P21291 whole entry): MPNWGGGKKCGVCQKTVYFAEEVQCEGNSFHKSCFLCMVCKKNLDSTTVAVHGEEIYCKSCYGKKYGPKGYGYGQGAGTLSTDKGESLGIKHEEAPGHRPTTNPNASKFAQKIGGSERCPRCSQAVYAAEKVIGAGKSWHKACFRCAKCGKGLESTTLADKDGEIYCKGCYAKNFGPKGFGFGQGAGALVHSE
# Chain of UniProt P30086 (P30086 whole entry, looked up): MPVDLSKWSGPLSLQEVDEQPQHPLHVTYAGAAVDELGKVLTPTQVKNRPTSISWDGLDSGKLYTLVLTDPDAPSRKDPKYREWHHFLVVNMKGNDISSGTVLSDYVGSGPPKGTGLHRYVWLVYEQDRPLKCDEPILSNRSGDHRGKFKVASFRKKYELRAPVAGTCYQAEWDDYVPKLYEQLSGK
row,Target,lysine labeling ratio R10:1
1,MYH9 (lysine site: K1024) (UniProt P35579),1.84 (active)
2,CSRP1 (lysine site: K178) (UniProt P21291),0.76 (active)
3,UniProt P05787 (lysine site: K465),5.11
4,ARHGDIA (lysine site: K52) (UniProt P52565),1.66 (active)
5,TNKS1BP1 (lysine site: K1676) (UniProt Q9C0C2),2.22
6,MLEC (lysine site: K85) (UniProt Q14165),2.36
7,RPL4 (lysine site: K106) (UniProt P36578),2.43
8,ARHGDIA (lysine site: K178) (UniProt P52565),3.53
9,PEBP1 (lysine site: K187) (UniProt P30086),2.64
10,NPR3 (lysine site: K208) (UniProt P17342),5.04
11,SERPINH1 (lysine site: K410) (UniProt P50454),4.84
12,PTPRS (lysine site: K1001) (UniProt Q13332),4.13
13,L1CAM (lysine site: K568) (UniProt P32004),3.06
14,TFRC (lysine site: K693) (UniProt P02786),5.63
15,TAGLN2 (lysine site: K40) (UniProt P37802),2.67
16,RPL10A (lysine site: K196) (UniProt P62906),2.81
